Compound activity (PubChem BioAssay)
Not all results are given here.
aSyn UTR act: Activators via SNCA 5'UTR binding, MLPCN | alpha-synuclein 5'UTR reporter, activators screen | activity score, % (tested at 7.5 µM), hits read low | 300,000 compounds, 7.1% hits; in the data active means activity score below about -60%
The depositor's hits bear a star.

SMILES	aSyn UTR act
CC(C)(CO)NC(=O)c1ccc2nc(Cc3cccc(Cl)c3)oc2c1	-102*
O=C(Nc1ccc2c(c1)OCO2)N1CCN(c2ccc(F)cc2)CC1	-122*
CCOc1ccc(N)c(SSc2cc(OCC)ccc2N)c1	-121*
CC(=O)Nc1ccc(S(=O)(=O)N2c3ccccc3C(C)=CC2(C)C)cc1	121
Cc1ccc(OCc2cc(C(=O)N(CCO)Cc3cccs3)no2)cc1C	-81*
COCc1cc(C)nc(SCC(=O)Nc2ccc3c(c2)OCO3)c1C#N	-70*
CC/C(=N\NC(=O)c1ccc(N(C)C)cc1)c1ccccc1	-72*
Cc1sc(=NC(=O)c2ccco2)n(C)c1-c1ccc(F)cc1	-113*
O=C1C(C=Nc2ccccc2)=C(O)c2ccccc21	-78*
Cc1cc(C)n2nc(-c3cccc(Br)c3)cc2n1	-114*
O=[N+]([O-])c1ccc(-c2cn(-c3ccccc3F)c(=S)[nH]2)cc1	-94*
Cc1ccc(OCC(=O)c2c[nH]c3ccccc23)c([N+](=O)[O-])n1	-67*
Cc1cccc(NC(=S)N=Nc2c(O)n(C)c3ccc(S(=O)(=O)N4CCOCC4)cc23)c1	83
CCOC(=O)c1ccc(-c2c(-c3cc(OC)c(OC)c(OC)c3)noc2C)cc1F	58
c1ccc(NC2=Nc3ccccc3CC2)cc1	-179*
O=C(NC1CCCCC1)c1ccc([N+](=O)[O-])o1	-79*
CC(=O)N(Cc1ccco1)c1nc(C(=O)Nc2ccc(Cl)cc2)c(C)s1	-105*
CCOC(=O)c1[nH]c2ccc(OC)cc2c1C	-122*
O=c1c2ccccc2nc(COc2ccccc2)n1/N=C/c1ccco1	-86*
Fc1ccc(-n2nnc(-c3ccnc4ccccc34)n2)cc1	-154*
COc1ccc(C(=O)/C=C/c2ccccc2)c(O)c1	-111*
O=C(Nc1nnc(-c2ccco2)s1)C1CCCCC1	-95*
Cc1ccc(C)c(C2NC(=O)c3ccccc3N2)c1 (stereo unspecified)	-70*
Cc1ccc2cc(CCNC(=O)c3cccs3)c(=O)[nH]c2c1C	-190*
CCOc1ccc(-n2c(C)cc(C(=O)CCl)c2C)cc1	111
SMILES	aSyn UTR act
O=C1NC(c2cccc(Br)c2)=N/C1=C\c1ccco1	-106*
COc1ccc(-c2cn3cc(C(F)(F)F)cc(Cl)c3n2)cc1	-197*
Cc1c(Cl)cccc1NC(CC(=O)c1ccccc1)C(=O)O (stereo unspecified)	-102*
O=C(NC1CCCC1)c1ccc([N+](=O)[O-])s1	-153*
COc1ccc(-c2coc3cc(OC4OC(CO)C(O)C(O)C4O)ccc3c2=O)cc1 (stereo unspecified)	-124*
COc1ccc2[nH]c(N=Nc3ccccc3C)c(O)c2c1	-207*
Cc1nc2ccc(NC(=O)Cc3ccsc3)cc2s1	-108*
O=C(NCc1ccccc1)C1=C[C@@H](c2csc3ccccc23)C[C@@H](OCCCCO)O1	95
Cc1ccnc2nc(C(=O)Nc3cc(Cl)ccc3N3CCOCC3)nn12	-77*
Cc1cc2ncn(CCOc3ccccc3)c2cc1C	-168*
Cn1c(SCC(=O)c2ccccc2)ncc(C(=O)Nc2ccccc2)c1=O	-67*
O=C(/C=C/c1c[nH]c2ccccc12)c1ccccc1	-330*
COc1ccc(/C=N/Nc2ccccn2)cc1O	-145*
CN(c1cccc(NC(=O)c2ccc(C(C)(C)C)cc2)c1)S(C)(=O)=O	-174*
Cc1cc(C)nc(NC(=S)Nc2ccccc2)n1	-84*
CC(C)c1ccc(NC(=S)NNC(=O)c2cccs2)cc1	-95*
CN(C)/C=N/c1nc(-c2ccc3c(c2)OCO3)cs1	-171*
CCOC(=O)c1sc(NC(=O)Nc2ccc(Cl)cc2)cc1C	-135*
Cc1ccc(NC(=O)c2ccc(Cl)cc2Cl)cc1O	-170*
COc1ccc(NS(=O)(=O)c2ccc(N3CCCC3)c(NC(=S)Nc3cccc(C)c3C)c2)cc1	-132*
Nc1nc(-c2cc(-c3ccccc3)no2)cs1	-174*
O=C(Nc1cnc2ccccc2c1)N1CCCCC1	-74*
O=C(Nc1ccc2c(c1)OCO2)Nc1ccc2c(c1)OCO2	-129*
COC(=O)c1ccc2c(=O)[nH]c(CSc3nc(C)cs3)nc2c1	-94*
CCOC(=O)c1cnc(SCc2ccccc2)nc1N	-183*
SMILES	aSyn UTR act
O=C1C2C3C=CC(CO)(O3)C2C(=O)N1c1ccc(-c2ccccc2)cc1 (stereo unspecified)	-85*
Cc1cc(C)c2nc(N3CCCC(C(=O)NCCN4CCOCC4)C3)sc2c1 (stereo unspecified)	-74*
CNc1oc(-c2ccccc2)nc1C#N	-62*
Cc1cc(/C=N/n2cnnc2)c(C)n1-c1ccc(OCc2ccc(Cl)cc2Cl)cc1	113
O=C(Nc1ccc2c(c1)nc1n2CCOC1)c1ccco1	-66*
NC(=O)C1CC(=O)N(c2ccc(OCc3ccc([N+](=O)[O-])cc3)cc2)C1 (stereo unspecified)	-128*
C=CCN=C1NN=C(c2cc(C)n(CCOC)c2C)CS1	86
O=C1C(N2CCOCC2)=C(n2nnc3ccccc32)C(=O)c2ccccc21	44
C/C(=N\NC(=O)c1ccc(Cl)cc1)c1cccnc1	-92*
COc1ccccc1C(=O)NC(=S)N1CCCc2ccccc21	-167*
COc1ccc(NC(=O)c2cc(C(C)C)on2)c(OC)c1	-244*
Cc1ccc(NC(=O)CSc2n[nH]c(-c3ccccn3)n2)cc1	59
CCc1nnc(NC(=O)/C=C/c2cccs2)s1	-160*
N#C/C(=C\c1ccc(Cl)cc1)c1nc2ncccc2[nH]1	-94*
O=C(c1cccs1)N(CCN1CCCCC1)CC1CCCN(C2CCCC2)C1 (stereo unspecified)	-113*
O=C(Nc1ccc(-c2nc3ncccc3o2)cc1)c1ccc([N+](=O)[O-])o1	100
CC1CCN(C(=O)c2cc3ccccc3c(=O)o2)CC1	-78*
Cc1cc(C)c2c(NC(=O)CCl)nn(C)c2n1	-65*
COc1ccccc1CCC(=O)Nc1nc2ccccc2[nH]1	-223*
Clc1cccc2sc(-c3nnc(-c4ccccc4)o3)c(Cl)c12	-137*
COc1cc(/C=C/c2nc3ccccc3c(=O)[nH]2)cc(OC)c1OC	-84*
COc1ccc(OCC(=O)Nc2nc3ccccc3[nH]2)cc1	-123*
Cc1ccccc1/C(N)=N/OC(=O)c1cccs1	-120*
O=C(Nc1ccc(F)cc1)/C(Cl)=C/c1ccccc1	-258*
N#C/C(=C\c1cccc([N+](=O)[O-])c1)c1ccccn1	-67*
SMILES	aSyn UTR act
Fc1cc(F)c2nc(N3CCCCC3)sc2c1	-98*
Cc1cc(C)c(C#N)c(SCC(=O)Nc2ccccc2C(N)=O)n1	-64*
S=C(NCC1CCCO1)Nc1ccc(Cl)cc1Cl (stereo unspecified)	-87*
Cc1cccc(/C(N)=N/OC(=O)N2c3ccccc3Sc3ccccc32)c1	-70*
Nc1c(C(=O)Nc2ccccc2Cl)nnn1-c1ccc2c(c1)OCCO2	-216*
C/C(=C\C(=O)Nc1cc(C)on1)c1ccccc1	-110*
Cc1ccc2nc3c(nc2c1)-c1ccccc1C3=O	-65*
COC(=O)/C(=C\c1ccc(O)cc1)c1nc2ccccc2[nH]1	-186*
O=c1[nH]c(Nc2ccccn2)cc2ccccc12	-112*
COc1ccc(Cl)cc1-c1nc(-c2ccc(NC(=O)c3cccs3)cc2)no1	-120*
O=C(N/N=C/c1cccc(F)c1)c1ccc(Cl)cc1	-150*
